Results from PubChem BioAssay (NCI).
Compounds without any hit were thinned out: in the full panel of roughly 83,000, 20% have a hit.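 Results are percent growth after 48 hours of single-concentration exposure. 100 means growth as in untreated cells, lower positive values show inhibition; negative values down to -100 show cell death.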 Activity calls are given as the source filed them. How the source made its calls: active means growth percent below 10; inactive means the rest.

Test system: SK-OV-3 ovarian
Assay: NCI-60 one-dose screen, 48 h (100 = growth as untreated, 0 = no growth, -100 = all killed)
Conditions: 10 µM unless noted

Question: With `CCOC(=O)c1c(NC(=O)c2ccc(C(C)C)cc2)sc2c(CN(C)C)c(O)ccc12` as the compound, how does the growth read?
Answer: 99.2% (inactive)

Question: Which growth does the source give for `CCOC(=O)c1cnc2ccccc2c1Cl` here?
Answer: 101% (inactive)

Question: Which growth does the source give for `CCN(CC)c1nc(SCc2ccccc2Cl)ncc1C` here?
Answer: 113% (inactive)

Question: For `O=C1Nc2ccc(I)cc2C1=O`, which growth is on record?
Answer: 108% (inactive)

Question: Which growth does the source give for `O=S(=O)(NCCNc1nccc(-c2c(-c3cccc(F)c3)nc3occn23)n1)c1ccc(Br)cc1` here?
Answer: 99.8% (inactive)

Question: Which growth does the source give for `CC(C)c1ccc(COCc2cc(CN3CCCC3)c(O)c3ncccc23)cc1` here?
Answer: -16.4% (active)

Question: How did the growth turn out when `COc1ccc2cc(C(=O)c3coc4ccc(O)cc34)ccc2c1` was run?
Answer: 77.2% (inactive)

Question: With `O=C(CI)NC1Oc2ccccc2-c2oc(=O)c(-c3ccccc3)cc21` (stereo unspecified) as the compound, how does the growth read?
Answer: 103% (inactive)

Question: `Cc1ccc(-n2c(=S)[nH]c3sc4c(c3c2=O)CCC(=O)C4)cc1` was tested. Which growth did it give?
Answer: 91.6% (inactive)

Question: With `C=CCn1c(SCC(=O)Nc2ccc(C(=O)/C=C/c3cc4cc(OC)ccc4nc3Cl)cc2)nnc1-c1ccc(Br)cc1` as the compound, how does the growth read?
Answer: 95.7% (inactive)

Question: `COc1cccc(/C=C/C(=O)c2cc3c(N)c(C(=O)Nc4ccccc4)sc3nc2C)c1` was tested. Which growth did it give?
Answer: 94.6% (inactive)

Question: Which growth does the source give for `O=C1C(Cl)=C(Oc2ccccc2)C(=O)c2ccccc21` here?
Answer: 103% (inactive)

Question: How did the growth turn out when `CC(C)OC(=O)c1ccc2[nH]c(O)c(C(=Nc3ccc(N(C)C(=O)CN4CCN(C)CC4)cc3)c3ccccc3)c2c1` was run?
Answer: -81.6% (active)

Question: How did the growth turn out when `N#CC1C=CN(CC(N)=O)c2ccc3cccnc3c21` (stereo unspecified) was run?
Answer: 97.1% (inactive)

Question: With `S=C(Nc1ccc(-c2nc(N3CCOCC3)c3cccn3n2)cc1)Nc1cccnc1` as the compound, how does the growth read?
Answer: 21.5% (inactive)

Question: `Cc1cc2c(O)c(-c3cccc(Cl)c3)c3sc(=O)oc3c2cc1C` was tested. Which growth did it give?
Answer: 59.4% (inactive)

Question: `COC(=O)[C@H]1CCCN1C[C@@H](O)CN1C(=O)/C(=C\c2cc(OC)c(OC)c(OC)c2)c2ccccc21` was tested. Which growth did it give?
Answer: 108% (inactive)

Question: Which growth does the source give for `CS(=O)(=O)Nc1cc(-c2ccc3ncnc(Nc4c(Cl)ccc5c4OCO5)c3c2)cnc1Cl` here?
Answer: -10.2% (active)

Question: For `COc1ccc(C(=S)N2CCN(c3ccccc3Cl)CC2)cc1OC`, which growth is on record?
Answer: 120% (inactive)

Question: `CC(C)N1CN2C(=S)NC3C2N(C1)C(=S)N3C` (stereo unspecified) was tested. Which growth did it give?
Answer: 109% (inactive)

Question: With `O=C(c1ccc(-c2nc(CSc3nc4ccccc4s3)no2)cc1)N1CCSCC1` as the compound, how does the growth read?
Answer: 72.6% (inactive)

Question: How did the growth turn out when `O=Nc1c(-c2c(O)[nH]c3ncccc23)[nH]c2ccccc12` was run?
Answer: 6.5% (active)

Question: How did the growth turn out when `O=C(CSc1nnc2n1S(=O)(=O)c1ccccc1N2c1ccccc1)Nc1nc2ccc(F)cc2s1` was run?
Answer: 108% (inactive)

Question: For `O=C1/C(=C/c2ccccc2Br)COc2ccc(O)c(O)c21`, which growth is on record?
Answer: 74.7% (inactive)

Question: Which growth does the source give for `CCOC(=O)C(=Cc1cccc(Br)c1)C(=O)OCC` here?
Answer: 86.2% (inactive)

Question: For `COC(C(=O)[C@@H](O)[C@@H](C)O)[C@@H]1Cc2cc3cc(O[C@H]4C[C@@H](O[C@H]5C[C@@H](O)[C@H](O)C(C)O5)[C@H](O)C(C)O4)cc(O)c3c(O)c2C(=O)[C@H]1O[C@H]1C[C@@H](O[C@H]2C[C@@H](O[C@H]3C[C@@H](OC)[C@H](O)C(C)O3)[C@@H](O)C(C)O2)[C@H](O)C(C)O1` (stereo partly specified), which growth is on record?
Answer: 32.3% (inactive)

Question: How did the growth turn out when `Cc1ccc(-c2cc(-c3ccc(Cl)cc3)nc(NC(=O)c3cccnc3)n2)cc1` was run?
Answer: 109% (inactive)

Question: Which growth does the source give for `Fc1cccc(CNc2c3ccccc3nc3ccccc23)c1F` here?
Answer: 75.8% (inactive)

Question: Which growth does the source give for `CN(C)CC(=O)Nc1ccc2ncnc(Nc3ccc(Oc4cccc(C(F)(F)F)c4)c(Cl)c3)c2c1` here?
Answer: 19.7% (inactive)

Question: With `Cc1cc(N)c2cc(NC(=O)/C=C\c3ccccc3Cl)ccc2n1` as the compound, how does the growth read?
Answer: -96.4% (active)

Question: `N#CC1=C(N)Oc2c(sc3c(F)cccc23)C1c1ccc(F)cc1` (stereo unspecified) was tested. Which growth did it give?
Answer: 31.8% (inactive)

Question: How did the growth turn out when `C/C(=C(/c1ccc(Cl)cc1)c1ccc(OCCN2CCCC2)cc1)c1ccc(Cl)cc1` was run?
Answer: 108% (inactive)

Question: Which growth does the source give for `COC(=O)c1ccc2c(c1)C(=O)c1c-2n(CCCN)c(=O)c2cc([N+](=O)[O-])ccc12` here?
Answer: -81.8% (active)

Question: How did the growth turn out when `CS(=O)(=O)C1=CN(CCO)C(=O)N2CCCN=C12` was run?
Answer: 97.5% (inactive)

Question: With `O=C1Nc2ccccc2[C@]12CC(c1ccccc1)=NN2` as the compound, how does the growth read?
Answer: 57.1% (inactive)

Question: Which growth does the source give for `O=C(Cn1c(=O)sc2nc3ccccc3nc21)Nc1ncc(Cc2cccc(Cl)c2Cl)s1` here?
Answer: 95.1% (inactive)

Question: How did the growth turn out when `O=C(N/N=C/c1ccc(F)cc1)c1ccc(C(F)(F)F)nc1Nc1cccc(C(F)(F)F)c1` was run?
Answer: -7.48% (active)

Question: `COC(=O)[C@]1(C)CCC[C@]2(C)[C@H]3C[C@H]4C(C(C)C)=C[C@]3(CC[C@H]21)[C@H]1[C@@H]4[C@@H](OCCC#N)CC[C@@H]1OCCC#N` was tested. Which growth did it give?
Answer: 75.8% (inactive)

Question: `CN(C)c1ccc(Nc2cc(-c3cccc(OC(F)(F)F)c3)nc3ccc(N4CCCC4)cc23)cc1` was tested. Which growth did it give?
Answer: 98.6% (inactive)

Question: `CCn1c(=S)sc2c(Nc3ccc(F)cc3)nc(-c3cccnc3)nc21` was tested. Which growth did it give?
Answer: 56.6% (inactive)

Test system: IGROV1 ovarian
Assay: as above
Conditions: 10 µM unless noted

Question: Which growth does the source give for `CCOC(=O)c1c(NC(=O)c2ccc(C(C)C)cc2)sc2c(CN(C)C)c(O)ccc12` here?
Answer: 72.5% (inactive)

Question: With `CCOC(=O)c1cnc2ccccc2c1Cl` as the compound, how does the growth read?
Answer: 122% (inactive)

Question: For `CCN(CC)c1nc(SCc2ccccc2Cl)ncc1C`, which growth is on record?
Answer: 109% (inactive)

Question: With `O=C1Nc2ccc(I)cc2C1=O` as the compound, how does the growth read?
Answer: 46.6% (inactive)

Question: With `O=S(=O)(NCCNc1nccc(-c2c(-c3cccc(F)c3)nc3occn23)n1)c1ccc(Br)cc1` as the compound, how does the growth read?
Answer: 57.7% (inactive)

Question: For `O=C(CI)NC1Oc2ccccc2-c2oc(=O)c(-c3ccccc3)cc21` (stereo unspecified), which growth is on record?
Answer: -59% (active)

Question: `Cc1ccc(-n2c(=S)[nH]c3sc4c(c3c2=O)CCC(=O)C4)cc1` was tested. Which growth did it give?
Answer: 48.9% (inactive)

Question: Which growth does the source give for `C=CCn1c(SCC(=O)Nc2ccc(C(=O)/C=C/c3cc4cc(OC)ccc4nc3Cl)cc2)nnc1-c1ccc(Br)cc1` here?
Answer: 78.4% (inactive)

Question: `COc1cccc(/C=C/C(=O)c2cc3c(N)c(C(=O)Nc4ccccc4)sc3nc2C)c1` was tested. Which growth did it give?
Answer: 2.44% (active)

Question: How did the growth turn out when `O=C1C(Cl)=C(Oc2ccccc2)C(=O)c2ccccc21` was run?
Answer: 80.7% (inactive)

Question: For `CC(C)OC(=O)c1ccc2[nH]c(O)c(C(=Nc3ccc(N(C)C(=O)CN4CCN(C)CC4)cc3)c3ccccc3)c2c1`, which growth is on record?
Answer: -39.2% (active)

Question: How did the growth turn out when `N#CC1C=CN(CC(N)=O)c2ccc3cccnc3c21` (stereo unspecified) was run?
Answer: 101% (inactive)

Question: For `S=C(Nc1ccc(-c2nc(N3CCOCC3)c3cccn3n2)cc1)Nc1cccnc1`, which growth is on record?
Answer: 11% (inactive)

Question: For `COC(=O)[C@H]1CCCN1C[C@@H](O)CN1C(=O)/C(=C\c2cc(OC)c(OC)c(OC)c2)c2ccccc21`, which growth is on record?
Answer: 102% (inactive)

Question: For `CS(=O)(=O)Nc1cc(-c2ccc3ncnc(Nc4c(Cl)ccc5c4OCO5)c3c2)cnc1Cl`, which growth is on record?
Answer: -53.5% (active)

Question: How did the growth turn out when `COc1ccc(C(=S)N2CCN(c3ccccc3Cl)CC2)cc1OC` was run?
Answer: 105% (inactive)

Question: `CC(C)N1CN2C(=S)NC3C2N(C1)C(=S)N3C` (stereo unspecified) was tested. Which growth did it give?
Answer: 103% (inactive)

Question: For `O=C(c1ccc(-c2nc(CSc3nc4ccccc4s3)no2)cc1)N1CCSCC1`, which growth is on record?
Answer: 77.6% (inactive)

Question: `O=Nc1c(-c2c(O)[nH]c3ncccc23)[nH]c2ccccc12` was tested. Which growth did it give?
Answer: -25.3% (active)

Question: Which growth does the source give for `Cc1ccc(-c2cc(-c3ccc(Cl)cc3)nc(NC(=O)c3cccnc3)n2)cc1` here?
Answer: 102% (inactive)

Question: How did the growth turn out when `CN(C)CC(=O)Nc1ccc2ncnc(Nc3ccc(Oc4cccc(C(F)(F)F)c4)c(Cl)c3)c2c1` was run?
Answer: 8.24% (active)

Question: Which growth does the source give for `N#CC1=C(N)Oc2c(sc3c(F)cccc23)C1c1ccc(F)cc1` (stereo unspecified) here?
Answer: 33.9% (inactive)

Question: `C/C(=C(/c1ccc(Cl)cc1)c1ccc(OCCN2CCCC2)cc1)c1ccc(Cl)cc1` was tested. Which growth did it give?
Answer: 81.1% (inactive)

Question: How did the growth turn out when `COC(=O)c1ccc2c(c1)C(=O)c1c-2n(CCCN)c(=O)c2cc([N+](=O)[O-])ccc12` was run?
Answer: -81.7% (active)

Question: With `CS(=O)(=O)C1=CN(CCO)C(=O)N2CCCN=C12` as the compound, how does the growth read?
Answer: 102% (inactive)

Question: `O=C1Nc2ccccc2[C@]12CC(c1ccccc1)=NN2` was tested. Which growth did it give?
Answer: 33.1% (inactive)

Question: Which growth does the source give for `O=C(Cn1c(=O)sc2nc3ccccc3nc21)Nc1ncc(Cc2cccc(Cl)c2Cl)s1` here?
Answer: 81.3% (inactive)

Question: `O=C(N/N=C/c1ccc(F)cc1)c1ccc(C(F)(F)F)nc1Nc1cccc(C(F)(F)F)c1` was tested. Which growth did it give?
Answer: -19.6% (active)

Question: `COC(=O)[C@]1(C)CCC[C@]2(C)[C@H]3C[C@H]4C(C(C)C)=C[C@]3(CC[C@H]21)[C@H]1[C@@H]4[C@@H](OCCC#N)CC[C@@H]1OCCC#N` was tested. Which growth did it give?
Answer: 41.5% (inactive)

Question: For `CN(C)c1ccc(Nc2cc(-c3cccc(OC(F)(F)F)c3)nc3ccc(N4CCCC4)cc23)cc1`, which growth is on record?
Answer: -17.9% (active)

Question: Which growth does the source give for `CCn1c(=S)sc2c(Nc3ccc(F)cc3)nc(-c3cccnc3)nc21` here?
Answer: 75.3% (inactive)
